HTR5A ag ctr – HTR5A agonism, opioid heterodimer counter-screen; P47898; HTR5A agonist assay, luminescence, cell-based; activation, % at 9.3 µM; 0.61% of 340,000 active; in the data active means activation mostly above about 9.5%, no sharp cut-off; inactive means mostly below about 7.6%
MOR-DOR inv ag – inverse agonists of human mu-delta opioid receptor heterodimerization; AID 504357; 0.21% of 340,000 active; inhibition, % at 9.3 µM; cell-based MOR-DOR heterodimer luminescence, inverse agonism; in the data active means inhibition above about 22%, passing the limit was not always enough
Target sequence (P35372 whole entry, looked up): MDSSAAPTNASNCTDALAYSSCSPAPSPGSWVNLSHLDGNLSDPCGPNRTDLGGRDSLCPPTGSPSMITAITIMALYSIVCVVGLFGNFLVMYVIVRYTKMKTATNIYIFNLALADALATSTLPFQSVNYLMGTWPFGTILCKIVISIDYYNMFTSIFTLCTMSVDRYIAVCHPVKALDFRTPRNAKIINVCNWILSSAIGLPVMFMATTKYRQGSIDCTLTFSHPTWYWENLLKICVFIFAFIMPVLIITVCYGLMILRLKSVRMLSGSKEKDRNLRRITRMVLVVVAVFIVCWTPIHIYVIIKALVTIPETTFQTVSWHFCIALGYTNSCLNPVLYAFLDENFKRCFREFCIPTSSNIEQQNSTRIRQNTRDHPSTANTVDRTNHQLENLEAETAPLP
Target sequence (P41143 whole entry, looked up): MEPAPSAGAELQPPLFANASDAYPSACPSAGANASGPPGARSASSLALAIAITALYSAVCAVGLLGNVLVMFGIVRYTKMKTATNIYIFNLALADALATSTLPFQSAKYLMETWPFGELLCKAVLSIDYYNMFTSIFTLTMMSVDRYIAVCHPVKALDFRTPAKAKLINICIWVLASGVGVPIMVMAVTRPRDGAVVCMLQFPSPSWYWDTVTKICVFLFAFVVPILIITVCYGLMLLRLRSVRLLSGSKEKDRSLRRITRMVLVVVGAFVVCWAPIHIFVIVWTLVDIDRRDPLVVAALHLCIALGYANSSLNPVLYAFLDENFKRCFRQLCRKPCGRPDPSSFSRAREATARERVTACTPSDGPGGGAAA
HTR5A inv ctr – inverse agonist of human HTR5A in OPRM1-OPRD1 counter-screen; AID 504634; HTR5A cell line, luminescence, inverse agonism; 0.083% of 340,000 active; inhibition, % at 9.3 µM; P47898; in the data active means inhibition mostly above about 23%, no sharp cut-off; inactive means mostly below about 18%
MOR-DOR ag – OPRM1-OPRD1 heterodimerization agonism; P35372+P41143; cells, luminescence; activation, % at 9.3 µM; 0.3% of 340,000 active; AID 504326; in the data active means activation above about 18%
Hits are given with their value; 0 = inactive. An excerpt weighted towards active compounds, which were near 1.1% of everything screened.

SMILES	HTR5A ag ctr	MOR-DOR inv ag	HTR5A inv ctr	MOR-DOR ag
Fc1ccc(/C=C2\CCCC3=C2Nc2ncnn2C3c2ccc(F)cc2)cc1 (centres undefined)	10	0	0	0
CCCCN(C(=O)c1cccc(S(=O)(=O)N(CC)c2ccccc2)c1)c1c(N)n(CCCC)c(=O)[nH]c1=O	0	0	0	0
COC(=O)c1ccc(NC(=S)N2CCCC2)cc1	0	0	0	0
CCOCCCNc1nc2c(C)cccn2c(=O)c1/C=C1\SC(=S)N(C(C)CC)C1=O (centres undefined)	0	0	0	18.2
CCS(=O)(=O)Nc1cccc(C(=O)CC2(O)C(=O)Nc3ccccc32)c1 (centres undefined)	0	0	0	0
CC(NC(=O)Cn1cc(Br)c([N+](=O)[O-])n1)c1ccccc1 (centres undefined)	0	0	0	0
CC(=O)Nc1ccc(C2=CC(=O)CC(C)(C)C2)cc1	0	0	0	0
Nc1nonc1C(=O)NCCNCc1cc(Br)ccc1OCc1ccc(F)cc1	0	0	0	0
O=C(O)CCC(=O)N1CCN(Cc2ccc3c(c2)OCO3)CC1	11.7	0	0	0
Cn1ccnc1SCC(=O)Nc1cccc(C(F)(F)F)c1	0	0	0	0
CCOC(=O)N1CCc2c(sc3ncn(C)c(=O)c23)C1	0	0	0	0
CC1(C(=O)NC(=S)NNC(=O)c2ccncc2)CCCCC1	0	36	32	0
CCOc1ccc(S(=O)(=O)Nc2ccc(Cl)cn2)c(C)c1C	0	0	0	0
CCOC(=O)N1CCN(C(=O)Cn2ccc3c(OC)cccc3c2=O)CC1	0	0	0	0
COc1cc(/C=C2\SC(=S)N(Nc3ncc(C(F)(F)F)cc3Cl)C2=O)ccc1O	0	0	40.8	0
CC(C)Oc1ccc(C(CC(=O)O)Cc2ccccc2)cc1 (centres undefined)	0	0	0	0
COc1cc(C(=O)O/N=C(\N)c2ccc([N+](=O)[O-])cc2)cc(OC)c1OC	0	0	0	0
CCOc1cc(C(=O)O/N=C(\N)c2ccc([N+](=O)[O-])cc2)cc(OCC)c1OCC	13.4	0	0	0
CCC(=O)Nc1nc2ccccc2n1Cc1ccc(Cl)cc1	14	0	0	0
CCCOc1ccccc1-c1nc2c([nH]1)c(=O)[nH]c(=O)n2C	13.2	0	0	0
CCOc1ccc(N2C(=O)CC(NCCc3ccncc3)C2=O)cc1 (centres undefined)	0	0	0	0
COc1ccc(OC)c(CN2CCN(C(=O)CNC(=O)c3ccc(C(C)(C)C)cc3)CC2)c1	0	0	0	0
O=C(COc1ccccc1F)Nc1cc(S(=O)(=O)Nc2cccc(Cl)c2)ccc1O	0	0	0	0
O=C(N/N=C/c1ccccn1)c1ccc(NC(=O)c2ccc(F)cc2)cc1	14	0	0	0
COc1ccc2c(c1)Sc1ccccc1N2CCN(C)C	0	0	0	19.0
SMILES	HTR5A ag ctr	MOR-DOR inv ag	HTR5A inv ctr	MOR-DOR ag
CCC1Nc2ncnc(N3CCN(c4ccccn4)CC3)c2N(Cc2ccc(Cl)cc2)C1=O (centres undefined)	0	80.0	77.0	0
Cc1csc(SCC(=O)N(C)c2c(N)n(Cc3ccccc3)c(=O)[nH]c2=O)n1	12	0	0	0
CCN(CC)CCNC(=O)C(Cl)=C1C(Cl)=C(Cl)C(Cl)=C1Cl	0	0	0	0
O=C(c1ccccc1)c1c2c(cc3sc4ccccc4[n+]13)-c1cccc3cccc-2c13	33	0	0	90
CCOC(=O)c1ccc2c(c1)N(Cc1ccccc1C)C(=O)c1ccccc1S2=O (centres undefined)	9.5	0	0	0
COc1cc(/C=N/NC(=O)c2cc(-c3ccc4c(c3)OCO4)n[nH]2)ccc1O	0	0	0	0
S=C(Nc1ccc(Cl)c(Cl)c1)NC1CCN(Cc2ccccc2)CC1	12	0	0	23
COc1ccc(C(=O)C(CCC(CNC(C)(C)C)C(=O)c2ccc(OC)cc2)CNC(C)(C)C)cc1 (centres undefined)	12.7	0	0	0
O=C(NCCc1c[nH]c2ccccc12)C(F)(F)F	13.7	0	0	0
CC(C)C(NC(=O)c1ccc(C(C)(C)C)cc1)C(=O)N1CCCC1 (centres undefined)	0	0	0	0
CC1CN(Cc2ccccc2)C(=O)NC1=O (centres undefined)	0	0	0	0
Cc1ccc(NC(=S)Nc2ccc(Br)cc2)cc1	13.3	0	0	0
N#Cc1ccc(COc2cccc3cccnc23)cc1	13.7	0	0	0
O=C(O)c1cccc(N2C(=O)C3CC=C(Cl)CC3C2=O)c1 (centres undefined)	11	0	0	0
Cc1ccc(C)c(N2CCN(C(=S)Nc3ccc4nc(N5CCOCC5)cc(C)c4c3)CC2)c1	0	0	0	0
CC1=CC(=O)C=C(C)C1=NOC(=O)/C=C\c1ccccc1	12.8	0	0	0
Cc1cccc(C)c1NC(=O)C(=O)NCCc1c[nH]c2ccccc12	0	0	0	0
CCOC(=O)c1cc(CNC(=O)c2c(C)oc3c2CCCC3)c(C)o1	11.2	0	0	0
O=C1OC(COc2ccc(Br)cc2)CN1c1ccccc1 (centres undefined)	0	0	0	0
Cc1cccc(C)c1OCc1cc(C(=O)N(Cc2c(C)nn(C)c2C)C2CC2)no1	11	0	0	0
COc1ccc(-c2cn(Cc3ccc4c(c3)C(=O)c3ccccc3C4=O)nn2)cc1	0	0	0	0
CC1CC(C)CN(CCCNC(=O)CN2C(=O)CSc3ccc(S(=O)(=O)N4CCOCC4)cc32)C1 (centres undefined)	12.3	0	0	0
CN(Cc1ccccc1)C(=O)C1CCN(S(=O)(=O)c2cccc3nonc23)CC1	0	0	0	0
CCn1c(O)c(/C=N/N=C/c2ccccc2)c2ccc(C3=NNC(=O)CC3)cc21	12.7	0	0	0
O=c1cc(CN2CCN(S(=O)(=O)c3ccccc3)CC2)nc2ccc(Cl)cn12	0	0	0	0
SMILES	HTR5A ag ctr	MOR-DOR inv ag	HTR5A inv ctr	MOR-DOR ag
CCC(=O)Nc1ccc(Cl)c(NC(=O)c2ccc([N+](=O)[O-])cc2)c1	12	0	0	0
CC(=O)c1c(C)nn(CC(O)COc2ccc3ccccc3c2)c1C (centres undefined)	0	0	0	0
Cc1cc(Nc2nc3ccccc3nc2Cl)n(-c2ccc([N+](=O)[O-])cc2)n1	0	0	37.9	0
CC(C)c1ccc(OCC(O)CNC(C)c2ccccc2)cc1 (centres undefined)	11.7	0	0	0
CCOc1ccccc1N1CCN(Cc2cccc(OC)c2OC)CC1	0	0	0	0
O=C(CCCCCn1c(=S)[nH]c2ccc(N3CCOCC3)cc2c1=O)NCc1ccc(Cl)cc1	13	0	0	0
COc1ccc(-c2csc(NC(=O)C3CC(=O)N(Cc4ccccc4)C3)n2)cc1OC (centres undefined)	0	0	0	0
CC(=NNS(=O)(=O)c1ccc([N+](=O)[O-])cc1)c1ccc(C)cc1	11	0	0	0
c1ccc(Nc2ccccc2Nc2ccccn2)nc1	0	0	0	0
CC1CN(C(=O)CCS(=O)(=O)c2ccccc2)CC(C)O1 (centres undefined)	14.2	0	0	0
CCOC(=O)c1ccc(NC(=O)c2cccc(S(=O)(=O)N3CCN(C(C)=O)CC3)c2)cc1	11.8	0	0	0

Screens from PubChem BioAssay.
